Experimental findings from ChEMBL document CHEMBL1157539, “Thousands of chemical starting points for antimalarial lead identification” (Nature, 2010) are described below.

Each structure is given as a SMILES string.

The assay concerns HepG2. Put plainly: GSK_TCMDC: Percent inhibition of human HepG2 cell line. Test compounds present at 10uM. The class given is functional.
A word on the Inhibition: it is how much of the control response was suppressed. Consider `CN(C)CCOc1cc(NC(=O)Nc2ccc(-c3ccncc3)c(C(F)(F)F)c2)ccc1Cl`, for which the Inhibition is on record as 36%.

`CNCCNCc1cccc(-c2ccc(-c3nc4cccc(C)c4[nH]3)cc2)c1.O=C(O)C(F)(F)F` yielded an Inhibition of 17%.

In turn, `COc1ccc2ncc(F)c(CCN3CCC(NCc4cnc5c(c4)NC(=O)CS5)CC3)c2c1.Cl` showed an Inhibition of 16%.

`CCc1sc(-c2cc(Cl)ccc2OC)nc1C(=O)NCCN1CCCCC1.O=C(O)C(F)(F)F` showed an Inhibition of 3%.

As to `CN(C)CCCNc1ccnc2cc(Cl)ccc12`, the Inhibition worked out at 10%.
